This passage reports GTP binding, percent of control results from PubChem BioAssay.

This test deals with GTPase HRas (Homo sapiens) (UniProt P01112). Kind of test: inhibitors of GTP binding to wildtype Ras, dose response, biochemical, multiplex bead flow cytometry (AID 1335). The conditions noted are these: bead-based flow cytometry, Bodipy-GTP binding to GST-Ras; at 100 µM (top of the series) unless noted. In general terms: In flow cytometry, cells or beads pass a laser one at a time.
GTPase HRas (Homo sapiens), sequence (P01112 whole entry, looked up): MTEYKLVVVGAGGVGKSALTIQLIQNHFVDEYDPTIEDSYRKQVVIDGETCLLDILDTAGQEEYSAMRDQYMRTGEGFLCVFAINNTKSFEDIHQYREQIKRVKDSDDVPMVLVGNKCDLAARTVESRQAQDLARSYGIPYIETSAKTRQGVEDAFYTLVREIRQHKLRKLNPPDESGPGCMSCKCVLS
In turn, `O=C(O)c1c(C(F)(F)F)ccnc1SCc1ccccc1` came in with a GTP binding, percent of control of 228%.
In the case of `Cc1cc(C)n2nc(C(=O)N3CCCC(CNS(=O)(=O)c4cccs4)C3)cc2n1` (centres undefined) it was 85.6%.
With `CCC(C)C(=O)Nc1ccc(OC)cc1OC` (centres undefined) the figure was 161%; with `Cc1ccc(-n2nc3c(SCCN4CCOCC4)nnc(C)c3c2C)cc1`, 64.6%; with `CCCCCn1nc(C(=O)OCC(=O)c2c(N)n(C)c(=O)n(C)c2=O)c2ccccc2c1=O`, 79.6%.
In the case of `COCCCNc1nc(=S)[nH]c2cc(OC)c(OC)cc12` it was 41.5%; in that of `COc1ccccc1Oc1ccccc1C(=O)O`, 239%.
`Cc1nn(CCc2nn[nH]n2)c2nc(-c3ccc(C4CCCCC4)cc3)cc(C(F)(F)F)c12` yielded a GTP binding, percent of control of 79.4%.
For `O=c1c2ccc([N+](=O)[O-])cc2ncn1CCOc1ccccc1`, the GTP binding, percent of control came to 95.3%.
With `CSc1nnc(-c2cc(Br)ccc2N=Cc2c(C)[nH]n(-c3ccccc3)c2=O)c(=O)[nH]1`, the GTP binding, percent of control is 67.4%.
In turn, `Cc1ccc(N=Nc2c(N)[nH]n3c(=O)cc(C)nc23)cc1` showed a GTP binding, percent of control of 61%.
In the case of `O=C(N/N=C/c1c(O)n(Cc2ccccc2)c(=O)c2ccccc12)c1cccnc1` it was 75.7%.
In the case of `CCn1cc(C(=O)OCC(=O)c2cc(C)n(-c3cccc(C(F)(F)F)c3)c2C)c(=O)c2ccc(C)nc21` it was 57.8%; in that of `Cc1sc2ncnc(N/N=C/c3ccc(O)cc3)c2c1C`, 64.8%.
In the case of `O=c1[nH]c2ccc(S(=O)(=O)NCc3ccccc3)cc2[nH]1` it was 84.5%; in that of `CCc1ccc(Cn2nnc(C(=O)O)c2C(=O)O)cc1`, 82.3%.
For `Cc1cc(NS(=O)(=O)c2ccc(NC(=O)c3cc4c(=O)n5ccccc5nc4s3)cc2)nc(C)n1`, the GTP binding, percent of control was 77.5%.
On to `CC(C)N(C)NC(=S)Nc1ccccc1`, for which the GTP binding, percent of control was determined as 64.3%.
With `C=CC#CC[N+]1(CC#Cc2ccccc2)CCOCC1` the figure was 95.4%; with `CC1=C(C(=O)Nc2ccccc2)C(c2ccc(Cl)cc2)n2c(s/c(=C/c3cccc(OCC(=O)O)c3)c2=O)=N1` (centres undefined), 75.3%.
In the case of `CCOC(=O)c1c(-c2ccccc2)csc1NC(=O)/C(C#N)=C/c1ccc(O)c(OC)c1` it was 85%; in that of `COc1ccc(/C=N/Nc2ncnc3sc4c(c23)CCCC4)cc1O`, 42.8%.
For the compound `Cc1ccc(C)c(OCc2ccc(C(=O)O)o2)c1`, the GTP binding, percent of control is 87.7%.
With `CCCCNC(=O)c1cc([N+](=O)[O-])[nH]n1` the figure was 74.5%; with `Cc1ccc(Nc2n[nH]c(C)c2[N+](=O)[O-])c(C)c1`, 65.8%; with `O=c1c2ccccc2nc2c3ccccc3c(Cl)nn12`, 83.1%.
With `O=C(O)/C=C/C(=O)Nc1cccnc1`, the GTP binding, percent of control turned out to be 64.4%.
For the compound `COc1ccc(/C=C2\SC(=S)N(CCCC(=O)NNC(=O)c3ccccc3O)C2=O)cc1`, the GTP binding, percent of control stood at 73.5%.
In the case of `CCC/C(O)=C1\C(=O)CC(C)(C)CC1=Nc1ccccc1OC` it was 88.8%; in that of `CC(=O)NC1CC2CCCC(C1)N2C(=O)Nc1ccc(Cl)c(C(F)(F)F)c1` (centres undefined), 146%; in that of `CCCCn1c(O)c(N=NC(=O)c2ccccc2NS(=O)(=O)c2cccs2)c2ccccc21`, 87.8%.
On to `Cc1c(C(=O)N2CCc3ccccc3C2)oc2ccc(S(=O)(=O)N3CCCCCC3)cc12`, for which the GTP binding, percent of control came out at 76%.
On to `COc1cc2[nH]c(=S)nc(Nc3ccc(NC(C)=O)cc3)c2cc1OC`, for which the GTP binding, percent of control was 52.2%.
Compound `O=C(CSc1nnc2c(n1)[nH]c1ccccc12)Nc1ccc(S(=O)(=O)Nc2ncccn2)cc1` gave a GTP binding, percent of control of 72.8%.
In the case of `CCCN1C(=O)/C(=C\C=C2/Sc3ccccc3N2CC)SC1=S` it was 57.8%; in that of `C=CCn1c(COc2ccc(F)cc2)nnc1SCC(=O)c1c[nH]c2c(CC)cccc12`, 60.7%; in that of `O=C(CSc1ccc2nnc(-c3ccccn3)n2n1)Nc1ccc2c(c1)OCO2`, 53.4%.
In the case of `COc1ccccc1C(=O)Nc1nc(-c2ccc3c(c2)OCCO3)cs1` it was 77%; in that of `COc1ccc(O)c(-c2cc(C(F)(F)C(F)F)nc(-c3ccccc3)n2)c1`, 177%.
